# Source: PubChem (several laboratories)
# Compounds with a hit are over-represented: about 2% of the library has one in this group of screens.
# Fh CTSL1 inh – blocks F. hepatica cathepsin L1 in PFM18AAP counter-screen; recombinant F. hepatica cathepsin L1, Z-Leu-Arg-MCA fluorescence; inhibition, % at 5.96 µM; actives 0.49% (n = 300,000); AID 1906;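 active = inhibition above the mean of all tested compounds plus 3 SD, set per screening campaign, cut at about 17% in these data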
# A3G deaminase – blocks human APOBEC3G single-stranded DNA deamination; actives 0.28% (n = 330,000); recombinant A3G, ssDNA deamination FAM/TAMRA fluorescence; inhibition, % at 20 µM; Q9HC16;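 active = inhibition of at least 40% at 20 µM, with no more than 30% in the related APOBEC3A deaminase screen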
# HGIII-sPLA2 inh – Blocks human group III sPLA2 activity; inhibition, % at 12.2 µM; QFRET BODIPY PC-A2 liposome hydrolysis, fluorescence; actives 0.56% (n = 370,000); AID 743126; Q9NZ20;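 active = inhibition above mean plus 3 SD of compounds lying within the high and low control bounds, cut at about 19% in these data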
# Target sequence (Q9NZ20 whole entry, looked up): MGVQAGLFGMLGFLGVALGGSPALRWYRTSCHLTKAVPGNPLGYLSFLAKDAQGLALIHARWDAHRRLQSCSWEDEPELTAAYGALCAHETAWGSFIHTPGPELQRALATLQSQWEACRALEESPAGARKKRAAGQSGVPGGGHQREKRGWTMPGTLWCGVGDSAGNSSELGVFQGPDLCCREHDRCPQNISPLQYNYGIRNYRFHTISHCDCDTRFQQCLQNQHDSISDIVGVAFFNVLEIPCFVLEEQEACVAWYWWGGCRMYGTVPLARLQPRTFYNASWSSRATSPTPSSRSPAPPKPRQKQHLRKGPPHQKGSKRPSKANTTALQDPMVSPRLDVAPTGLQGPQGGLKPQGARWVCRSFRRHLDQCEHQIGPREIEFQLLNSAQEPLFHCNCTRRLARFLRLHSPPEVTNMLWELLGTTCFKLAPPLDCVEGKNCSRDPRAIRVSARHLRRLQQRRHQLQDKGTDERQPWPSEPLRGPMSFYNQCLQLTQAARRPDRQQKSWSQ
# A3A deaminase – inhibitors of human APOBEC3A DNA deaminase. actives 0.41% (n = 330,000). inhibition, % at 20 µM. P31941. AID 493011. recombinant A3A, FAM/TAMRA ssDNA deamination fluorescence;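 active = at least 40% inhibition at 20 µM here, with at most 30% in a related deaminase screen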
# NALP1 inh – inhibitors of NALP1 inflammasome in yeast | S. cerevisiae NALP1/ASC/caspase-1 growth, X-gal OD620, 72 h | inhibition, % at 10 µM | actives 0.61% (n = 280,000) | AID 2071; in the data active = inhibition mostly above about 24%, no sharp cut-off; inactive = mostly below about 32%
# Hits are given with their value; n = inactive; x = no result shown.
SMILES,Fh CTSL1 inh,A3G deaminase,HGIII-sPLA2 inh,A3A deaminase,NALP1 inh
COc1ccccc1NS(=O)(=O)c1cc(NC(=O)c2ccc(NC(C)=O)cc2)ccc1N1CCOCC1,x,x,n,x,x
Cc1cc(Cl)c(OCCOCCN2CCC(C)CC2)c(Br)c1,n,n,n,n,52
O=C1C2CCCN2C(c2ccc(F)c(F)c2)N1c1cccc(Cl)c1 (stereo not given),n,n,n,n,44
CC(=O)CC[C@@H]1CC[C@]2(CCCN(S(=O)(=O)C3CCCCC3)C2)O1,x,x,n,x,x
CCOc1ccc(C2CC(c3ccc(OC)cc3)n3ncnc3N2)cc1 (stereo not given),18,n,n,n,n
CCOc1ccc(Nc2nc(N)nc(CSC(=S)N3CCOCC3)n2)cc1,17.9,n,n,n,n
O=C(c1ccc(F)cc1)N1CCOCC1,n,n,n,n,26
COc1ccc(CN=C(C)c2c(C(F)(F)F)[nH]n(-c3nc4ccccc4s3)c2=O)cc1,18,n,n,n,n
CCOC(=O)C1CCCN(S(=O)(=O)c2ccc(Br)s2)C1 (stereo not given),17,n,n,n,n
COc1ccc(CNC(=O)c2cc3c(=O)n4cccc(C)c4nc3n(CC3CCCO3)c2=N)cc1 (stereo not given),n,n,n,n,35.6
Cc1noc(/C=C/N(C)C)c1S(=O)(=O)N1CCN(c2ccccc2)CC1,n,n,n,n,n
Cc1cc(/C=N/NC(N)=S)c(C)n1-c1ccc(Br)cc1,42,n,n,n,n
CC(C)C(NS(=O)(=O)c1cccs1)C(=O)NCCN1CCN(c2ccccc2)CC1 (stereo not given),47.8,n,x,n,n
CCN(CC)C(=O)C1CCCN(c2ccc([N+](=O)[O-])cc2/C=N/NC(=O)c2ccc([N+](=O)[O-])cc2)C1 (stereo not given),n,n,n,n,n
O=C1CN=C(Nc2ccccc2Cl)N1c1ccccc1,n,n,n,n,33.8
CC1CCCCC1N(C(=O)c1cc(C2CC2)on1)C1CCCCCC1 (stereo not given),x,x,n,x,x
O=C(Nc1sc2c(c1-c1nc3ccccc3s1)CCNC2)C(F)(F)F,x,x,n,x,x
CCN(CC)CCCNC(=O)c1ccc(N2CCCCC2)c(NS(=O)(=O)c2ccc(C)cc2)c1,n,n,n,n,24.4
CC(=O)c1cc(-c2ccc(-c3ccccc3)c(F)c2)c(=O)n2c1CCC2,x,x,n,x,x
COc1ccc(CN2C(=O)CSCCC2(C)c2nnnn2-c2c(C)cccc2C)cc1 (stereo not given),x,x,n,x,x
COc1ccc(C(=O)Nc2ccccc2C(=O)NC(C)C)cc1OC,n,n,n,n,36
CCOC(=O)/C(C#N)=N/Nc1ccccc1OC,n,n,n,n,n
C#CCOC(=O)c1ccc(-n2cncn2)nc1,n,n,n,n,42
CN[C@H]1C[C@H]2c3cc(-c4ccc5c(c4)OCO5)ccc3CCN2C[C@H]1[C@H](C)O,x,x,n,x,x
Cc1ccc(C(=O)Nc2cccc(N(C)S(C)(=O)=O)c2)cc1S(=O)(=O)Nc1ccccc1,19.5,n,n,n,n
SMILES,Fh CTSL1 inh,A3G deaminase,HGIII-sPLA2 inh,A3A deaminase,NALP1 inh
O=C(COc1ccc([N+](=O)[O-])cc1Cl)NCCc1ccccc1,n,n,n,n,73
Cc1cc(N2C(=O)C(O)=C(C(=O)c3ccc(C)o3)C2c2cccc(Oc3ccccc3)c2)no1 (stereo not given),n,n,n,n,38
CCCCCc1ccc(-c2n[nH]c(=O)c3ccccc23)cc1,x,x,n,x,x
O=S(=O)(c1cccc(-c2n[nH]c(=S)n2-c2ccccc2Cl)c1)N1CCOCC1,x,n,n,n,x
CCOC(=O)CNC(=O)CSc1nnc(-c2ccc(C(C)(C)C)cc2)n1-c1ccc(Cl)cc1,x,x,n,x,x
Cc1ccnc(NC(=O)c2cc(S(=O)(=O)N3CCCCC3)ccc2Cl)c1,n,n,n,n,40
CCN1C(=O)/C(=C/C=C2\C=CN(CC)c3ccccc32)SC1=S,n,x,n,x,n
O=C(NNC(=S)NC(=O)c1ccccc1)c1ccc([N+](=O)[O-])cc1,n,n,n,n,n
CC(=O)NC1(c2ccccc2)CCN(c2cc(C)nc(-c3ccccc3)n2)CC1,n,n,n,n,39.9
CCOc1ccc(Br)cc1S(=O)(=O)Nc1ccc(Cl)c(S(=O)(=O)N(CC)c2ccccc2)c1,16.7,n,n,n,n
Cc1cc(Oc2ccc(Cl)cc2)nc(-c2ccccc2O)n1,n,n,n,n,32
CCc1c(C)nc(SCC(=O)NNC(=O)Cc2ccc(OC)cc2)[nH]c1=O,17.6,n,n,n,x
COC(=O)C1CN(C2CCCC2)CCS(=O)(=O)N1Cc1cn(Cc2ccc(C)cc2)nn1 (stereo not given),x,x,n,x,x
CN(C(=O)CCn1nnc(-c2cccs2)n1)C1CCCCC1,x,x,n,x,x
O=C(Cn1c(=O)oc2ccccc21)Nc1ccccc1Cl,n,n,n,n,n
CN1C2=NC(c3ccccc3)CC(=O)N2/C(=C\c2ccccc2)C1c1ccccc1C(F)(F)F (stereo not given),x,x,n,x,x
